Where “and” joins values, the source holds several entries; their conditions need not be identical. Identical values can stand only once. About 83,000 compounds went through this panel and 20% of them were active in at least one assay; those are over-represented in the sample as a whole.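 Cells were grown in 96-well plates and exposed to the test compound at a single concentration for 48 hours; results are reported as percent growth, with values below 10 considered active.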 Calls of active or inactive are those of the source.

This assay has as its system HL-60(TB) leukemia. Put plainly: NCI-60 one-dose screen, 48 h (100 = growth as untreated, 0 = no growth, -100 = all killed). As to conditions: 10 µM unless noted.
Regarding `Cc1ccc(OC(=O)c2ccc(Cl)cc2)cc1`, the growth is 124% (inactive).
Turning to `Cc1nnc(NS(=O)(=O)c2ccc(N=Nc3ccc(N)nc3N)cc2)s1`, the growth is 98.4% (inactive) and 98.2% (inactive).
As for `Br/C(=N\Nc1nn[nH]n1)c1ccccc1`, the growth is 103% (inactive).
Consider `COc1ccc(-c2c3c(N)c4c(nc3nc3c2c(C)nn3-c2ccccc2)CCCCC4)cc1`, for which the growth was 49.3% (inactive).
For the compound `c1ccc(C(Nc2ccccn2)(c2ccccc2)c2ccccc2)cc1`, the growth was 90.4% (inactive).
With `Cc1ccc(S(=O)(=O)Nc2ccc3cc([N+](=O)[O-])ccc3c2[N+](=O)[O-])cc1`, the growth is 83.3% (inactive) and 31% (inactive).
Regarding `N#CCCn1cnc2c(N)ncnc21`, the growth was 98.6% (inactive).
As to `O=[N+]([O-])c1cccc(-c2nc3cc4nc5ccccc5[nH]c4cc3n2)c1`, the growth was 91.5% (inactive).
With `C=C1CC[C@@H]2[C@](C)(COC(C)=O)[C@H](OC(C)=O)CC[C@@]2(C)[C@@H]1CC(Sc1ccccc1)C1=CCOC1=O` (some centres undefined), the growth is -46.5% (active).
Take `CCCCCCCCCCCC(=O)C(CCCCCCCCCC)C(=O)Nc1ccccc1` (centres undefined): the growth was 101% (inactive).
Consider `CCN(CC)c1ccc(NC(C(=O)c2ccccc2)c2ccccc2)cc1` (centres undefined), for which the growth was 65.5% (inactive).
In the case of `Oc1c(Br)cc(Br)c2ccc(Cn3cc(-c4ccccc4C(F)(F)F)nn3)nc12`, the growth is 0.588% (active).
As for `CN1CCN(CCCN2c3ccccc3Sc3ccc(Cl)cc32)CC1`, the figure is 98.9% (inactive) and 50.7% (inactive); as for `O=C1NC(=O)C2(CCc3ccccc32)N1` (centres undefined), 93.7% (inactive) and 106% (inactive).

The values are drawn from PubChem BioAssay (NCI).
